Experimental data from publication PMC5540273 (PLoS ONE, 2017).

Tests used:
Details in all cases: concentration: 1 μM, replicates: in singlicate; n = 1
CAMK4 = test system: CAMK4
CAMKK1 = test system: CAMKK1
CAMKK2 = test system: CAMKK2
CASK = test system: CASK
CDC2L1 = test system: T1, CDC2L1
T1 construct: gene CDK11B

CDC2L2 = test system: CDC2L2
CDC2L5 = test system: T2, CDC2L5
T2 construct: gene CDK13

CDK11 = test system: T3, CDK11
T3 construct: gene CDK19

CDK2 = test system: CDK2
CDK3 = test system: CDK3
CDK4-cyclinD1 = test system: CDK4-cyclinD1
CDK4-cyclinD3 = test system: CDK4-cyclinD3
CDK4 = test system: CDK4
CDK5 = test system: CDK5
CDK7 = test system: CDK7
CDK8 = test system: CDK8
CDK9 = test system: CDK9
CDKL1 = test system: CDKL1
CDKL2 = test system: CDKL2
CDKL3 = test system: CDKL3
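Note: KINOMEscan kinase panel screen.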

Row | SMILES | %Inh (CAMK4) | %Inh (CAMKK1) | %Inh (CAMKK2) | %Inh (CASK) | %Inh (CDC2L1) | %Inh (CDC2L2) | %Inh (CDC2L5) | %Inh (CDK11) | %Inh (CDK2) | %Inh (CDK3) | %Inh (CDK4-cyclinD1) | %Inh (CDK4-cyclinD3) | %Inh (CDK4) | %Inh (CDK5) | %Inh (CDK7) | %Inh (CDK8) | %Inh (CDK9) | %Inh (CDKL1) | %Inh (CDKL2) | %Inh (CDKL3)
1 | O=C1NC(=O)C(c2ccc(Cl)cc2)=C1Nc1cccc(Cl)c1 [SB-317651] | 29% | 7% | 5% | 27% | 0% | 4% | 0% | 6% | 0% | 8% | 12% | 0% | 100% | 0% | 16% | 2% | 0% | 11% | 20% | 2%
2 | NS(=O)(=O)c1cccc(N/C=C2\C(=O)Nc3ccc(S(=O)(=O)Cc4c(Cl)cccc4Cl)cc32)c1 [GSK398099] | 0% | 72% | 60% | 27% | 0% | 9% | 0% | 0% | 0% | 24% | 0% | 18% | 0% | 0% | 0% | 0% | 0% | 100% | 37% | 0%
3 | Cn1cnc2c(N)ncnc21 [SKF-97623] | 7% | 0% | 0% | 7% | 0% | 0% | 0% | 0% | 44% | 0% | 19% | 0% | 25% | 0% | 0% | 46% | 0% | 91.1% | 48% | 0%
4 | Nc1ncnc2occ(-c3ccc4c(c3)CCN4C(=O)Cc3cc(F)ccc3F)c12 [GSK2645446] | 0% | 0% | 13% | 0% | 0% | 12% | 0% | 81% | 0% | 0% | 0% | 0% | 18% | 0% | 0% | 79% | 0% | 17% | 0% | 0%
5 | COc1ccc(CSc2nnc(-c3ccc4nccn4c3)o2)cc1C(F)(F)F | 0% | 0% | 0% | 15% | 4% | 5% | 50% | 40% | 0% | 4% | 7% | 13% | 0% | 10% | 13% | 21% | 0% | 21% | 7% | 18%
6 | O=c1cc(N2CCOCC2)nc2n(Cc3cccc(Cl)c3Cl)c3ccccc3n12 [GSK2299009] | 9% | 27% | 29% | 10% | 0% | 11% | 0% | 94.4% | 0% | 29% | 0% | 0% | 31% | 16% | 0% | 0% | 6% | 15% | 14% | 0%
